From PubChem
An excerpt weighted towards active compounds, which were near 2.4% of everything screened.
D2 PAM-1: D2 dopamine receptor (human) potentiation; 340,000 compounds, 0.34% hits; HEK293 T-REx D2, calcium flux, EC20 dopamine potentiation; potentiation, % at 10 µM; AID 485347; P14416;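 active = potentiation over 3 SD above the plate norm, cut at about 30% in these data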; note: 0% is about no effect
Target sequence (P14416 whole entry, looked up): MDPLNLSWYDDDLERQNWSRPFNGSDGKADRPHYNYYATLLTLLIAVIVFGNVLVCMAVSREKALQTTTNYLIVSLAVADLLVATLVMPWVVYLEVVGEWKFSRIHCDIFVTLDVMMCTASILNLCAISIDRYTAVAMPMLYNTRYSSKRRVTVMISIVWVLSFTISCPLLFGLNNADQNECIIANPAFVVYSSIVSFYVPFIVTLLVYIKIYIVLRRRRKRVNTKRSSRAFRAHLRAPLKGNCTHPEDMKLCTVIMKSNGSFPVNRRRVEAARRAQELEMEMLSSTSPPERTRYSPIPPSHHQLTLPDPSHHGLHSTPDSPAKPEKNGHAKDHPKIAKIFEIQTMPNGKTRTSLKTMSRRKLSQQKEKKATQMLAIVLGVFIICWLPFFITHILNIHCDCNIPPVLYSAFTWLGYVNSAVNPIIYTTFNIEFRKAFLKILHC
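Using a no-wash calcium dye in inducible, force-coupled HEK293 Trex cells expressing D2, we tracked fluorescence each second for 180 s after compound, then for 180 s after EC20 dopamine to detect augmented signalling.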
D2 ag-1: activates the human D2 dopamine receptor; 360,000 compounds, 0.084% hits; AID 624465; activation, % (no concentration beside the values); DiscoveRx PathHunter D2 beta-arrestin, luminescence, 90 min; 100% = 57 uM dopamine signal; in the data active = activation above about 40%; inconclusive = between about 15% and that limit
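DiscoveRx PathHunter D2 beta-arrestin cells (2,100/well) attached overnight, then compound-stimulated 90 min at 37 C in HBSS/10 mM HEPES/0.1% Tween-20 buffer; beta-galactosidase complementation read by luminescence after 1 h at ambient temperature. Dopamine 57 uM final (EC100) as control.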
D2 ag-2: D2 dopamine receptor (human) agonism | P14416 | HEK293 T-REx D2 cells, calcium flux agonist mode | activation, % at 2 µM | 340,000 compounds, 0.53% hits;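 active = activation over 3 SD above normal in the single-dose calcium agonist read, cut at about 30% in these data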; note: 0% is about no effect
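Tetracycline-induced HEK293 Trex cells with D2 receptor force-coupled to calcium signaling, plated overnight at 30 C and loaded with no-wash calcium dye. Calcium flux read kinetically for 180 s after compound addition; responses flag agonists.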
D2 PAM-2: positive allosteric modulators of human D2 dopamine receptor. P14416. DiscoveRx D2 beta-arrestin cells, luminescence, 90 min; 100% = 57 uM dopamine signal. potentiation, % (test concentration not listed). 360,000 compounds, 0.23% hits; in the data active = potentiation above about 50%; inconclusive = mostly about 30% to 49%
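D2 cells co-treated with compound plus 50 nM dopamine (EC20) for 90 min at 37 deg C to detect potentiation. Beta-arrestin recruitment was read as enzyme-fragment luminescence after 1 h at ambient temperature. Full response was set by 57 uM dopamine.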
D2 antag: antagonizes the human D2 dopamine receptor | P14416 | 340,000 compounds, 2% hits | inhibition, % at 10 µM | HEK293 TREx D2 cells, calcium flux, dopamine EC80; in the data active = inhibition above about 30%; inactive = below that, where a call was filed; note: 0% is about no effect
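Compounds are added to dye-loaded, induced HEK293 T-REx cells coupled to calcium release via D2; after a 3 min kinetic read an EC80 dopamine stimulus is given and fluorescence is recorded for 3 more min.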
* = called active by the depositor; ? = inconclusive; / = not tested or not shown.

SMILES | D2 PAM-1 | D2 ag-1 | D2 ag-2 | D2 PAM-2 | D2 antag
COc1ccc(NC(=O)CCS(=O)(=O)c2nc(-c3ccc4c(c3)OCO4)cc(C(F)(F)F)n2)cc1 | 6 | / | 1 | / | /
CCC(CNc1cc(OC)cc2cccnc12)NC1CCCCC1 (centres undefined) | -18 | 7 | -1 | -19 | 47*
Cc1ccc(NC(=O)c2ccc3c(c2)OCCO3)cc1S(=O)(=O)Nc1cccc(Cl)c1 | -4 | 2 | 1 | 7 | 31*
CCOC(=O)C1CCN(Cc2cccc(Oc3ccccc3)c2)CC1 | / | ? | / | -22 | /
COc1ccc(CCN2CC(C(=O)NCCc3cccnc3)CCC2=O)cc1 (centres undefined) | -6 | -3 | -1 | -3 | 32*
COc1cc(NC(=S)NC(=O)CCc2ccccc2)cc(OC)c1 | 4 | 4 | 1 | 62* | -4
COc1c(C)cc(Br)cc1C(=O)Nc1ccccc1C | -3 | -9 | -2 | -5 | 8
COc1ccc(NC(=O)CCCSc2ccccc2)cc1S(N)(=O)=O | -3 | -3 | -1 | -2 | 30
COc1ccccc1-c1ccc(/C=C2\C=CC(=O)O2)o1 | -6 | -2 | 66* | -5 | -12
CCc1cc(C(=O)OC)c(NC(=O)CC2SC(N)=NC2=O)s1 (centres undefined) | 9 | -5 | -1 | -3 | 31*
CSc1ccccc1NC(=O)Nc1ccc(F)c(Cl)c1 | -21 | 1 | 1 | -15 | 43*
CCOC(=O)c1ccc2c(c1)N(CC(=O)N1CCCC1)C(=O)C(C)(C)O2 | 45* | -3 | 0 | -15 | -2
O=C(NCCS(=O)(=O)N1CCN(c2ccccc2)CC1)C1CC(=O)N(c2ccc(F)cc2)C1 (centres undefined) | -6 | -1 | 0 | -6 | 32*
CCCNC(=O)C1(C)CCCN(Cc2cc3ccccc3o2)C1 (centres undefined) | / | -4 | / | -4 | /
O=C(CSCC(=O)Nc1cccc2ccccc12)Nc1cccc2ccccc12 | / | 1 | / | -6 | /
CCN1C(=S)SC(=O)C1=C1C=C(C)OC(C)=C1 | 4 | -1 | 2 | -1 | 57*
O=C(COc1ccc2ccccc2c1)NNC(=O)c1ccccc1 | 6 | -3 | 2 | -6 | 48*
CCCN1CCC(=O)N(CCSc2ccccc2)CC1 | 2 | 2 | 0 | -52 | -39
Cc1ccc(CNC(=O)c2oc3ccc(S(=O)(=O)N4CCC5(CC4)OCCO5)cc3c2C)cc1 | -9 | 2 | / | 17 | /
CCOC(=O)N1CCN(C(=O)COc2ccc(S(=O)(=O)Nc3ccc(OCC)cc3)cc2)CC1 | 11 | 1 | 0 | 13 | 4
COc1ccc(C(=O)c2c[nH]cc2-c2ccccc2)cc1 | 5 | -1 | -2 | -7 | 40*
CCOc1ccccc1N(C(=O)c1snc(C(N)=O)c1N)C(C(=O)NC1CCCC1)c1cccs1 (centres undefined) | 7 | -4 | 2 | -6 | -1
NC(=O)CC(NC(=O)c1cccc(Br)c1)c1ccc(NCC2CC2)c([N+](=O)[O-])c1 (centres undefined) | -9 | -3 | 0 | -11 | 38*
COc1ccccc1Cc1nc2ccccc2nc1SCC(=O)Nc1ccccc1C(F)(F)F | 12 | / | / | / | /
CCc1ccc(NC(=S)NC2CC3CCCC(C2)N3Cc2cccs2)cc1 (centres undefined) | -25 | 0 | 1 | -29 | 64*
SMILES | D2 PAM-1 | D2 ag-1 | D2 ag-2 | D2 PAM-2 | D2 antag
COc1ccccc1NS(=O)(=O)c1cc(C(=O)NCC(c2ccco2)N2CCCCC2)ccc1C (centres undefined) | / | -1 | / | -39 | /
COC(=O)c1cccc(-n2cnnn2)c1 | -3 | -4 | 0 | -14 | -7
O=C(Cc1nc2ccccc2[nH]1)c1ccc([N+](=O)[O-])cc1 | -5 | 4 | 0 | -4 | 0
COc1ccc(CCn2c(C)nc3c(c(=O)c4ccccc4n3C)c2=O)cc1 | 25 | 2 | 3 | -17 | 49*
O=C(O)c1cc(N/N=C/c2cccs2)ccc1Cl | -1 | / | 0 | / | 6
COc1ccc(S(=O)(=O)NCc2cn3c(C)csc3n2)cc1F | 8 | -2 | 0 | 2 | 32*
Clc1ccc(-c2c[n+](Cc3ccc(Cl)c(Cl)c3)c3n2CCC3)cc1 | -20 | / | -1 | / | 41*
CC(C)CCNC(=O)c1cnc2sc(N3CCCCCC3)nn2c1=O | 7 | / | 0 | / | /
Cc1nnc(SCC(=O)Nc2nccs2)s1 | 10 | 0 | -1 | 7 | 34*
Cc1noc(C(=O)Nc2ccc3c(c2)OCO3)c1Cl | -16 | -1 | 0 | -5 | 54*
O=C(NC1CCc2ccccc21)c1cc(COc2ccc(F)cc2F)on1 (centres undefined) | 20 | -3 | 2 | -2 | 3
CC(C)n1nnnc1SCC(=O)N1N=C(c2cccs2)CC1c1cccs1 (centres undefined) | -16 | 3 | 0 | 25 | 39*
COc1cc2ccnc(Cc3cccc(OC)c3OC)c2cc1OC | 0 | 15 | 1 | 55* | -4
O=C(NNC(=S)Nc1cccc(C(F)(F)F)c1)c1ccc(Cl)cc1Cl | 2 | -10 | 4 | -22 | -1
COC(=O)CNC(=O)c1cccs1 | -8 | -2 | 0 | 5 | 66*
CCCc1nc2c(=O)n(C)c(=O)nc-2n(C)n1 | -2 | 54* | 0 | 30 | -6
CCOc1ccc(-n2c(C)cc(C(=O)NS(=O)(=O)c3ccc(C)cc3)c2C)cc1 | -1 | 1 | -1 | -7 | 3
Cc1ccc2c(=O)c(C(=O)c3ccc(F)cc3)cn(CC(=O)NCc3ccco3)c2n1 | -2 | 5 | 0 | 15 | 33*
Cc1ccc(C(=O)OCC(=O)Nc2ccc(S(N)(=O)=O)cc2)c(O)c1 | -4 | -3 | 2 | -9 | -1
N#CC(C(=O)NCCc1ccccc1)c1nc2ccccc2nc1N1CCOCC1 (centres undefined) | -3 | -1 | 3 | -2 | 7
COc1ccccc1C(=O)NC(=S)Nc1cccnc1Cl | -6 | -1 | 0 | 0 | 1
Cc1ccccc1C(=O)NCc1nnc(SCC(=O)N2CCN(c3ccccc3)CC2)n1C | 0 | -6 | -1 | -6 | 39*
COc1cc(NC(=O)c2cnn3c(C(F)F)cc(C4CC4)nc23)c(OC)cc1Cl | -2 | -2 | 0 | -3 | 3
Cc1cc(Br)ccc1NC(=O)CNC(=O)COc1ccccc1C | -14 | -5 | 0 | -13 | 32*
COc1ccc(S(=O)(=O)N2CCN(c3ccccc3)CC2)cc1OC | / | 2 | / | 7 | /
SMILES | D2 PAM-1 | D2 ag-1 | D2 ag-2 | D2 PAM-2 | D2 antag
CN(C)S(=O)(=O)c1ccc(Cl)c(NC(=O)C2CCN(S(=O)(=O)c3cccs3)CC2)c1 | -19 | -2 | 0 | -5 | 31*
COc1ccc2occ(C(C)=O)c2c1 | -8 | 2 | 1 | -11 | 11
Cc1cc(Cl)c(OCCCCNC(C)(C)C)c(Br)c1 | -5 | / | 0 | / | 19
CSc1cccc(NC(=S)N(CCCN2CCCC(C)C2)Cc2cccs2)c1 (centres undefined) | -17 | -5 | 0 | -39 | 46*
CCOC(=O)C1=NOC(CNC(=O)c2c(-c3ccccc3Cl)noc2C)C1 (centres undefined) | 3 | -1 | 1 | -13 | -8
Cc1cc(C)cc(NC(=S)N(CCCN2CCN(C)CC2)Cc2cccs2)c1 | / | 0 | 1 | 1 | 1
C=CCNC(=O)c1onc(CSc2ccccc2)c1C(=O)O | -5 | 1 | 1 | 0 | 32*
